{"source": "ChEMBL document CHEMBL1201862", "about": "“PubChem BioAssay data set” (2004)", "note": "Screen size: about 400,000 compounds; about 2,100 (0.53%) were called active. Another 14% or so got no clear call; they are omitted. The sample holds actives, similar compounds and a random draw of the others, so the mix is not that of the screen. No rule for the calls is given here.", "data": [{"target": "Ataxin-2 (Homo sapiens) (UniProt Q99700)", "sequence (Q99700 whole entry)": "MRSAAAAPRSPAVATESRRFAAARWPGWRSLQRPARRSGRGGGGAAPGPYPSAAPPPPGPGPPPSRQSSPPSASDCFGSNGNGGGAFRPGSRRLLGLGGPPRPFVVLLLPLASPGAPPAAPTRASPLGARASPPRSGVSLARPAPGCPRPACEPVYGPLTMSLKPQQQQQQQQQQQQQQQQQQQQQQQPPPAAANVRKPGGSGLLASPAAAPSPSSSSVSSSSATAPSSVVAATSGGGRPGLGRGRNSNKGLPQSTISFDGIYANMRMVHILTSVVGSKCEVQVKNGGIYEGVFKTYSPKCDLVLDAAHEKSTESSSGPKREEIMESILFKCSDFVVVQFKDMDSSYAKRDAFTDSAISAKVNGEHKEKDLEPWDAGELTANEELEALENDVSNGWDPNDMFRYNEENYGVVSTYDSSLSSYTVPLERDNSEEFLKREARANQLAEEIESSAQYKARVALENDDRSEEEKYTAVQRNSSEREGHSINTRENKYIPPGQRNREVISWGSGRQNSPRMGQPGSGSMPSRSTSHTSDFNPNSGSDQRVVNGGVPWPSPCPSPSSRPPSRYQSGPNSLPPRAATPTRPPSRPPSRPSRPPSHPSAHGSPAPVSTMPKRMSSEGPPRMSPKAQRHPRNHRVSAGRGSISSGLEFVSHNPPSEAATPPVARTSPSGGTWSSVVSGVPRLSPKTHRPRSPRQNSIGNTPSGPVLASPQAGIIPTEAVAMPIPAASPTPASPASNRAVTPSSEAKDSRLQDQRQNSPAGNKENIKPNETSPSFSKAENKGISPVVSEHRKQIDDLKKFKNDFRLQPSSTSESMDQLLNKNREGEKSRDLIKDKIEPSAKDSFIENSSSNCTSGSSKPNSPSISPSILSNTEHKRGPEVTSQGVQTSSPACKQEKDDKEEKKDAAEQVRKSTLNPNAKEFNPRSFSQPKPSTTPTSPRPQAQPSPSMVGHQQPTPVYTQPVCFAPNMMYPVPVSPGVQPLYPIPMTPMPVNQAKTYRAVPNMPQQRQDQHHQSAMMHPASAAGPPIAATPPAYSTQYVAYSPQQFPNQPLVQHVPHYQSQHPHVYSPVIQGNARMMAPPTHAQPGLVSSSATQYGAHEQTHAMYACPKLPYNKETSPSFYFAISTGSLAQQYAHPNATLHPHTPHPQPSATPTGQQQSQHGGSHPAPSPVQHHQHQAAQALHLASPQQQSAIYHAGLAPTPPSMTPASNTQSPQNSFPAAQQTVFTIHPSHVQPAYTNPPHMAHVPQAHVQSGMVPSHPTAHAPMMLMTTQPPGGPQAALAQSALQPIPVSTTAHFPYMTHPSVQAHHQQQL", "experiment": "qHTS for Inhibitors of ATXN expression.", "type": "functional", "values": [{"smiles": "COc1cc2c(cc1/C=C1/NC(=O)N(CC(=O)Nc3ccccc3)C1=O)OCO2", "Potency": "inactive"}, {"smiles": "O=C(OCCN1C(=O)c2cccc3c(N4CCOCC4)ccc(c23)C1=O)c1ccc(Cl)cc1Cl", "Potency": "inactive"}, {"smiles": "CCOC(=O)c1cc2c(=O)n3ccccc3nc2n(Cc2ccco2)/c1=N/C(=O)c1ccccc1OCC", "Potency": "inactive"}, {"smiles": "CCCCCc1c(-c2ccccc2F)ncn1CCc1ccccc1OC", "Potency": "28.2 µM (active)"}, {"smiles": "O=C(CN1C(=O)c2ccccc2C1=O)NCc1ccc(N2CCOCC2)cc1", "Potency": "inactive"}, {"smiles": "Cn1c(=O)nc2n(Cc3ccccc3)c3ccccc3cc-2c1=O", "Potency": "inactive"}, {"smiles": "CC1(C)CC(NC(=O)c2ccc(Cl)c(S(=O)(=O)N(Cc3ccccc3)c3ccccc3)c2)CC(C)(C)N1", "Potency": "22.4 µM (active)"}, {"smiles": "O=C(CNC(=O)c1ccc(Cl)cc1)Nc1ccccc1C(F)(F)F", "Potency": "inactive"}, {"smiles": "N#Cc1ccc(C(=O)OCC(=O)Nc2cccnc2Cl)cc1", "Potency": "inactive"}, {"smiles": "CCn1nc(C(=O)NNC(=O)c2cc(Cl)ccc2OC)c2ccccc2c1=O", "Potency": "39.8 µM (active)"}, {"smiles": "CCOC(=O)c1ccc(-c2ccc(/C=N/NC(=O)c3cncc(Br)c3)o2)cc1", "Potency": "inactive"}, {"smiles": "COc1ccc(OC)c(NC(=O)Nc2nc(C(N)CCc3ccccc3)cs2)c1", "note": "(configuration not stated)", "Potency": "39.8 µM (active)"}, {"smiles": "CCOc1ccc2nc(N3CCOCC3)nc(C)c2c1", "Potency": "inactive"}, {"smiles": "O=S(=O)(Nc1nc2n(n1)C(c1ccc(F)cc1)C=C(c1ccc(Cl)cc1)N2)c1ccccc1", "note": "(configuration not stated)", "Potency": "inactive"}, {"smiles": "CCOC(=O)c1sc2nc(C)cc(-c3ccccc3)c2c1N", "Potency": "inactive"}, {"smiles": "C[C@H](CO)N1C[C@H](C)[C@@H](CN(C)S(=O)(=O)c2ccc(F)cc2)Oc2c(NC(=O)Nc3ccc(C(F)(F)F)cc3)cccc2C1=O", "Potency": "35.5 µM (active)"}, {"smiles": "Cc1cc(C)nc(NS(=O)(=O)c2ccc(N/C=C\\C(=O)c3cccs3)cc2)n1", "Potency": "inactive"}, {"smiles": "CC(C)C1C(=O)N(Cc2cn(CCC3OCCCO3)nn2)CCS(=O)(=O)N1Cc1ccc(-c2ccc(Cl)c(Cl)c2)cc1", "note": "(configuration not stated)", "Potency": "31.6 µM (active)"}, {"smiles": "CCOc1ccccc1C(=O)N(Cc1ccccc1)Cc1cc2cc3c(cc2nc1O)OCCO3", "Potency": "35.5 µM (active)"}, {"smiles": "Cc1occc1C(=O)N1CCC2(CCCN(Cc3ccc(F)c(F)c3)C2)C1", "note": "(configuration not stated)", "Potency": "inactive"}, {"smiles": "CCN1CCCC1CNC(=O)c1ccc2c(c1)NC(=O)/C(=C\\c1ccc(OC)c(OC)c1)S2", "note": "(configuration not stated)", "Potency": "31.6 µM (active)"}, {"smiles": "CCCCCc1cc(=O)oc2c(C(CCN3CCCC(C)C3)c3ccc4c(c3)OCO4)c(OC)cc(OC)c12", "note": "(configuration not stated)", "Potency": "35.5 µM (active)"}, {"smiles": "Cc1c(CC(=O)NCc2ccccc2Cl)c(=O)oc2cc(O)ccc12", "Potency": "inactive"}, {"smiles": "CCOc1ccc(C2CC(c3c(O)oc4ccccc4c3=O)=NN2c2ccccc2)cc1OC", "note": "(configuration not stated)", "Potency": "inactive"}, {"smiles": "Cc1cccn2c(=O)c3cc(C(=O)NCc4cccnc4)c(=N)n(C(C)C)c3nc12", "Potency": "inactive"}, {"smiles": "O=C(COC(=O)c1cncc(Br)c1)NCc1cccs1", "Potency": "inactive"}, {"smiles": "COc1ccc(CCNC(=O)c2coc(=O)c(Br)c2)cc1", "Potency": "20 µM (active)"}]}]}
